Experimental data: PubChem BioAssay (NCATS)
Values joined by “and” are separate entries in the source; they are usually repeats but may differ in a detail not shown here. Identical values can stand only once. Records with an inconclusive call do not appear. Active and inactive are the calls of the source. Unless noted, calls follow the shape of the dose curve; as a rule, active = well fitted curve in the direction sought with a large enough effect; inconclusive = small, poorly fitted or top-dose-only effect, or another doubt; inactive = no such curve, though single readings can be large; an effect the other way counts as inactive or inconclusive.

Assays:
[1] = qHTS for small molecule inhibitors of Yes1 kinase: Counter Assay (AID 686950);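 also: no kinase present so only ADP-Glo detection of a fixed ADP amount is tested; luminescence from ADP-Glo reporting ADP in a fixed ATP and ADP mixture; 0% = DMSO wells with ATP plus ADP and -100% = ATP-only wells without ADP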
Outline: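 Enzyme-free detection counter-screen: compounds preincubated 20 min in buffer, then 0.08 mM ATP plus 0.02 mM ADP added for 60 min at room temperature; ADP-Glo luminescence. Buffer 50 mM Tris pH 7.5, 10 mM MgCl2, 150 mM NaCl; normalized to ATP+ADP and ATP-only controls.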

[2] = qHTS profiling for inhibitors of Plasmodium falciparum (3D7) proliferation (AID 743322);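 also: infected erythrocytes exposed to compound for 72 h before lysis; 100% = DMSO vehicle wells and 0% = 0.29 µM artemisinin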; details: P. falciparum 3D7 proliferation; at 28.7 µM (top of the series) unless noted
Outline: (§1)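 Erythrocytes infected with P. falciparum (0.3% parasitemia, 2.5% hematocrit) incubated with compounds 72 h at 37 C, 5% CO2. Lysis with saponin/Triton buffer containing SYBR Green I, overnight at room temperature in the dark; DNA fluorescence (485/535 nm) normalised to 0.29 uM artemisinin and DMSO.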

[3] = qHTS profiling for inhibitors of Plasmodium falciparum (HB3) proliferation (AID 743324); details: Plasmodium falciparum HB3 blood-stage proliferation; at 28.7 µM (top of the series) unless noted;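 also: 100% = DMSO vehicle wells and 0% = artemisinin-treated control wells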
Outline: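 P. falciparum HB3 grown in erythrocytes (0.3% parasitemia, 2.5% hematocrit final) with compound for 72 h at 37 C, 5% CO2. Parasite DNA detected by SYBR Green after saponin/triton lysis overnight; normalized to 0.29 uM artemisinin and DMSO.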

[4] = qHTS profiling of the MIPE4 collection as inhibitors of Plasmodium falciparum (3D7) proliferation (AID 743344; call rule not given here;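 also: scaled between DMSO vehicle wells and 0.29 µM artemisinin as full inhibition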); details: P. falciparum 3D7 in erythrocytes, SYBR Green DNA fluorescence, 72 h; at 28.5 µM (top of the series) unless noted
Outline: as §1

[5] = qHTS profiling of the MIPE4 collection as inhibitors of Plasmodium falciparum (DD2) proliferation (AID 743345; call rule not given here); details: P. falciparum Dd2 in erythrocytes, SYBR Green DNA, 72 h; at 28.5 µM (top of the series) unless noted
Outline: as §1

[6] = qHTS profiling of the MIPE4 collection as inhibitors of Plasmodium falciparum (DD2) proliferation (Rep 2) (AID 743346; call rule not given here); details: P. falciparum Dd2 in erythrocytes, SYBR Green DNA, 72 h; at 28.5 µM (top of the series) unless noted
Outline: as §1

[7] = qHTS profiling of the MIPE4 collection as inhibitors of Plasmodium falciparum (HB3) proliferation (AID 743347; call rule not given here;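 also: plate controls were DMSO vehicle wells for no effect and artemisinin wells for full effect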); details: P. falciparum HB3 in erythrocytes, SYBR Green DNA, 72 h; at 28.5 µM (top of the series) unless noted
Outline: as §1

[8] = High-throughput drug toxicity screening in the BPDCN cell line Gen2.2 (AID 1224824; call rule not given here;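 also: cells exposed to compounds for 48 h before reading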); details: Gen2.2 BPDCN cells; at 45.8 µM (top of the series) unless noted
Outline: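 Gen2.2 cells (500/well) in phenol red-free RPMI with 10% FBS were exposed to compounds for 48 h at 37 °C, 5% CO2. Viability was read by CellTiter-Glo luminescence and normalized to DMSO (100%) and 9.2 uM bortezomib (0%).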

[9] = molecular target: Arylsulfatase A (Homo sapiens) (UniProt P15289); assay: qHTS screen for enhancers of Arylsulfatase A (ASA1): LOPAC Validation Assay (AID 720538)
Outline: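 SV40-transformed skin fibroblasts from an MLD patient (ASA-I179S) were treated with compounds for 48h at 37 degree C, then lysed with 0.5mM pNCS final substrate for 14h at room temperature; NaOH stop, fluorescence read (Ex=525 nm; Em=598 nm).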

[10] = qHTS for compounds that reverse cellular toxicity of Amyloid beta (A-beta) peptide in yeast: LOPAC Validation Assay (AID 720559);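 also: plate controls were DMSO for no effect and equimolar ferric chloride plus clioquinol rescue for full effect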
Outline: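 Yeast cells expressing toxic A-beta were combined with pinned compounds in growth medium and incubated 48 hr at 30 C. Growth was read as absorbance at 600 nm and normalized to DMSO and to an equimolar FeCl3/clioquinol positive control.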

[11] = qHTS for Activators of Parkin Expression: LOPAC Validation Assay (NLuc Reporter) (AID 720572;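 also: 0% = DMSO and 100% = positive control compound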)
Outline: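 Neuronal cells with a Parkin promoter-driven FLuc/NLuc coincidence reporter were treated 24 h at 37 C in 7-point dose response (LOPAC). NLuc luminescence read after FLuc; signals normalized to DMSO and positive control (100%).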

[12] = molecular target: T1, Hexokinase-4 (Homo sapiens) + Glucokinase regulatory protein (Homo sapiens) (UniProt P35557+Q14397); assay: qHTS assay for inhibitors of recombinant human GCK-GKRP interaction: Diaphorase-coupled assay (AID 743205)
Outline: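 GST-GCK (10 nM) with FLAG-GKRP (10 nM), 5 mM glucose and 0.4 mM ATP in pH 7.6 Hepes; compounds preincubated 20 min with substrate. G6PDH/diaphorase coupling converts resazurin to resorufin, read kinetically (ex 525/em 590 nm) for 30 min.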

[13] = molecular target: T1, Hexokinase-4 (Homo sapiens) + Glucokinase regulatory protein (Homo sapiens); assay: qHTS assay for inhibitors of recombinant human GCK-GKRP interaction: HTRF assay (AID 743207);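 also: 0% = DMSO with GCK present and -100% = DMSO wells lacking GCK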
Outline: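 GST-GCK and FLAG-GKRP (5 nM each) were combined with 2 uM S6P in pH 7.1 Hepes/MgCl2/KCl/DTT buffer, then compound and anti-FLAG XL665/anti-GST K antibodies were added. After 60 min at room temperature, HTRF 665/615 nm emission was read.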

[14] = qHTS Assay for Identifying Gametocytocidal Compounds (AID 743244);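 also: % is scaled to controls: 0 for no effect and ±100 for the full control effect; actives lower the fluorescent signal which means gametocytes are killed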; details: P. falciparum 3D7 stage III-V gametocytes, alamarBlue, 72 h; max response: stronger effect = lower value
Outline: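 Stage III-V P. falciparum 3D7 gametocytes, 20,000 per well, were exposed to compounds for 72 h at 37C, 5% CO2. AlamarBlue was then added for 24 h and viability was read as fluorescence at Ex 525/Em 598 nm.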

[15] = qHTS for Activators of Parkin Expression: LOPAC Validation Assay (FLuc Reporter) (AID 720573;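 also: 0% = DMSO and 100% = positive control compounds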)
Outline: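 Neuronal cell line stably carrying FLuc/NLuc coincidence reporter under Parkin promoter; cells plated 24 h, then compounds added in 7-point dose response for 24 h at 37 C. FLuc luminescence read; normalized to DMSO and positive control (100%).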

[16] = qHTS assay for small molecule agonists of the antioxidant response element (ARE) signaling pathway measured by Nrf2-dependant transcriptional activity (AID 720636; active = well fitted curve in the direction sought with a large enough effect in the repeat runs; an effect the other way counts as inactive or inconclusive; also: % of control where 0% means no effect)
Outline: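 ARE-luc HepG2 cells carrying an Nrf2-responsive luciferase reporter, in medium with 1% dialyzed FBS, exposed to compound for 16 hr at 37 C, 5% CO2. Luminescence read 30 min after ONE-Glo addition.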

[17] = qHTS assay for small molecule agonists of the antioxidant response element (ARE) signaling pathway measured by Nrf2-dependant transcriptional activity - cell viability counter screen (AID 720653; active = well fitted curve in the direction sought with a large enough effect in the repeat runs; an effect the other way counts as inactive or inconclusive; also: % is scaled to controls: 0 for no effect and ±100 for the full control effect); details: ARE-bla HepG2 viability, CellTiter-Glo ATP luminescence, 16 h; max response: stronger effect = lower value
Outline: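 ARE-bla HepG2 cells treated with compounds for 16 h at 37C; this counter screen measures viability as intracellular ATP by CellTiter-Glo luminescence after 30 min at room temperature.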

[18] = qHTS assay for cell viability of HEK293 cells (AID 743288); details: ATP luminescence (CellTiter-Glo), 18 h; max response: stronger effect = lower value; also: % is scaled to controls: 0 for no effect and ±100 for the full control effect; nearly all actives have a fitted effect of over 50% in size
Outline: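 Parental HEK293 cells were seeded at 2,000 cells/well, rested at least 5 h at 37 C, then exposed to compounds in DMSO for 18 h at 37 C. Viability was read as ATP-dependent luciferase luminescence after 30 min at room temperature.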

[19] = qHTS assay for cell viability of the p53RE-bla HCT-116 cell line (AID 743292); also: % is scaled to controls: 0 for no effect and ±100 for the full control effect; nearly all actives have a fitted effect of over 55% in size
Outline: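 CellSensor p53RE-bla HCT-116 cells (4,000/well) pre-incubated 5 h at 37 C, then exposed to compounds in DMSO for 16 h at 37 C. Viability read as ATP content by CellTiter-Glo luminescence after 30 min at room temperature.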

T1 sequence (P35557 whole entry, looked up): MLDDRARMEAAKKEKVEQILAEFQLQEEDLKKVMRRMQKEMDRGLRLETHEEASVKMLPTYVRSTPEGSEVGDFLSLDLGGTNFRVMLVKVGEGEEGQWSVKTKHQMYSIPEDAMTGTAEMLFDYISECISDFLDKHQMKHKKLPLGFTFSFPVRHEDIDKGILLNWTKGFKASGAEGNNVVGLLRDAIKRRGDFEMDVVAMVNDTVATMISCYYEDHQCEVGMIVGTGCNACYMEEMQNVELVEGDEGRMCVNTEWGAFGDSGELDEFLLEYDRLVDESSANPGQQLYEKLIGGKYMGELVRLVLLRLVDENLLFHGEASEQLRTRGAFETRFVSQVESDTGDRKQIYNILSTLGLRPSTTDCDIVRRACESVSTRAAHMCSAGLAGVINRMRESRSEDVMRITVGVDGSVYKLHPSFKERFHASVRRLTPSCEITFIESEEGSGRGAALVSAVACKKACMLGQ
T1 sequence (Q14397 whole entry, looked up): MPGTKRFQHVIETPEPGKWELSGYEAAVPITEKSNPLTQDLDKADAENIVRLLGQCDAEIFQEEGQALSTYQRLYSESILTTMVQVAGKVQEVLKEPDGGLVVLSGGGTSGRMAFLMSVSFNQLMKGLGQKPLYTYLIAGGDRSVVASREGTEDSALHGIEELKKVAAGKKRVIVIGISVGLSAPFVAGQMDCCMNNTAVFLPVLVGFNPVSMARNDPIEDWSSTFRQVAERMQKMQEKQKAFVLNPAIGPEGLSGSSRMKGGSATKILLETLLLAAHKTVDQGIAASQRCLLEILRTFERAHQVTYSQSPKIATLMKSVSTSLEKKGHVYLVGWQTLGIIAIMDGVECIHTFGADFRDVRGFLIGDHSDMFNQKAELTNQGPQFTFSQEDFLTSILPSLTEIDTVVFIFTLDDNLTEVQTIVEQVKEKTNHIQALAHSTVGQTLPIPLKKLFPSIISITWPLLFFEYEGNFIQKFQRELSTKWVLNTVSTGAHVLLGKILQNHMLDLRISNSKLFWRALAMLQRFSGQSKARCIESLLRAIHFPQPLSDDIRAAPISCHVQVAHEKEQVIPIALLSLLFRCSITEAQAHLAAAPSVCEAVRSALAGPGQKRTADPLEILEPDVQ
Sequence of Arylsulfatase A (Homo sapiens) (P15289 whole entry, looked up): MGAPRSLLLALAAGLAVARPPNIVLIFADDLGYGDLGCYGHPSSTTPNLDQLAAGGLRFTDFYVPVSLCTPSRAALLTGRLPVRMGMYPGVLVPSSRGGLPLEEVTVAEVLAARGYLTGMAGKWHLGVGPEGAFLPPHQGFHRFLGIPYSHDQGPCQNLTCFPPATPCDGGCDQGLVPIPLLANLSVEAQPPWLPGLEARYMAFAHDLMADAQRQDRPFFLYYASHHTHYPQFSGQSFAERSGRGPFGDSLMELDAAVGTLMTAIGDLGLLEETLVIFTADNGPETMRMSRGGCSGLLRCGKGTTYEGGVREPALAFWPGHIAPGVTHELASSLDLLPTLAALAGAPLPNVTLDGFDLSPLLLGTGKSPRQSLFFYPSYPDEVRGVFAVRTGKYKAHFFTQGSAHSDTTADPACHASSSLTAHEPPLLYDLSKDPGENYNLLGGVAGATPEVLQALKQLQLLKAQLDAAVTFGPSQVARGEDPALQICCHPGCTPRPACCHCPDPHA

Compound | outcome [1] | remaining parasite growth % (stronger effect = lower value) [2] | remaining proliferation (% of control), lower = more inhibition [3] | parasite growth, % of DMSO control [4] | parasite growth remaining, % of DMSO control (lower = more inhibition) [5] | parasite growth, % of control (lower = inhibition) [6] | growth, % of control [7] | cell viability, % of control (lower = more cytotoxic) [8] | Potency [9] | outcome [10] | outcome [11] | outcome [12] | outcome [13] | max response [14] | Potency [15] | Potency [16] | max response [17] | max response [18] | Potency [19]
CCN(CC)CCOc1ccc(Nc2ncc3cc(-c4c(Cl)cccc4Cl)c(=O)n(C)c3n2)cc1 | inactive | 0.673% | -0.176% | 6.09% | 8.57% | 10.6% | 4.26% | 4.53% | – | – | – | – | – | – | – | – | – | – | –
O=C(c1ccccc1)c1ccc2n1CCC2C(=O)O (stereo not drawn) | – | – | – | 67.8% | 107% | – | 104% | 14.8% | inactive | inactive | inactive | inactive | inactive | 44.1% (inactive) and 46.1% (inactive) | – | – | – | – | –
Nc1ccn([C@@H]2O[C@H](CO)[C@@H](O)C2O)c(=O)n1 (stereo partly drawn) | – | – | – | – | 137% | 71% | 107% | 225% | inactive | inactive | inactive | inactive | inactive | 0.0114% (inactive) and -8.34% (inactive) | inactive | – | – | – | –
NNc1nncc2ccccc12 | – | – | – | 85.6% | 92.8% | – | 95.2% | 166% | inactive | – | – | inactive | inactive | -0.582% (inactive) and 32.1% (inactive) | – | – | – | – | –
CCN(CCO)CCCC(C)Nc1ccnc2cc(Cl)ccc12 (stereo not drawn) | inactive | 0.834% and 0.742% | 1.3% and -0.152% | – | 16.9% | 15.4% | 49.8% | 86.1% | – | – | – | – | – | -15.7% (inactive) | – | – | – | – | –
O=c1c(O)c(-c2ccc(O)cc2O)oc2cc(O)cc(O)c12 | – | – | – | 80.8% | 71% | – | 99.8% | 74.1% | inactive | inactive | inactive | inactive | – | 11.7% (inactive) | inactive | inactive | 6.53% (inactive) | -9.35% (inactive) | inactive
CNC[C@H](O)c1ccc(O)c(O)c1 | – | – | – | – | 70.6% [at 57.5 µM] | 51.2% [at 57.5 µM] | 78% [at 57.5 µM] | 50.3% [at 92.2 µM] | – | inactive | inactive | inactive | inactive | -9.4% (inactive) and 18.5% (inactive) | inactive | inactive | 4.44% (inactive) | -7.6% (inactive) | inactive
COc1cc2nc(N3CCN(C(=O)C4CCCO4)CC3)nc(N)c2cc1OC (stereo not drawn) | – | – | – | 30.8% | 76.4% | – | 11.3% | 151% | – | inactive | inactive | inactive | inactive | -8.17% (inactive) and 12.4% (inactive) | inactive | – | – | – | –
